Screens deposited in PubChem BioAssay by National Center for Advancing Translational Sciences (NCATS).
SMN2 splice enh: increases expression of the SMN2 splice variant; HEK293 SMN2-luciferase splicing reporter, luminescence, 30-36 h; Potency, µM (top dose mostly 46.1 µM), inactives show at the highest dose activity change, positive = activation, actives largely listed as activators; 210,000 tested, 2.8% active; AID 1458; note: % of control where 0% means no effect; nearly all actives have a fitted effect of over 55% in size
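qHTS luciferase splicing reporter: luminescence rises when SMN2 exon 7 is included in transfected HEK293 cells. Compound exposure lasted 30-36 h at 37C, with 4.5 mM final sodium butyrate as control, followed by a ONE-Glo read.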
FLuc counter: firefly luciferase modulation, counter-screen for miR-21 project. 360,000 tested, 6.9% active. purified FLuc, Km substrates, luminescence inhibition. Potency, µM (top dose mostly 57.5 µM), for the others: at the highest dose activity change, negative = inhibition, usual class: inhibitors. AID 588342;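 note: plate controls were vehicle for no effect and reference inhibitor for full effect; nearly all actives have a fitted effect of over 55% in size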
Target sequence (P08659 whole entry, looked up): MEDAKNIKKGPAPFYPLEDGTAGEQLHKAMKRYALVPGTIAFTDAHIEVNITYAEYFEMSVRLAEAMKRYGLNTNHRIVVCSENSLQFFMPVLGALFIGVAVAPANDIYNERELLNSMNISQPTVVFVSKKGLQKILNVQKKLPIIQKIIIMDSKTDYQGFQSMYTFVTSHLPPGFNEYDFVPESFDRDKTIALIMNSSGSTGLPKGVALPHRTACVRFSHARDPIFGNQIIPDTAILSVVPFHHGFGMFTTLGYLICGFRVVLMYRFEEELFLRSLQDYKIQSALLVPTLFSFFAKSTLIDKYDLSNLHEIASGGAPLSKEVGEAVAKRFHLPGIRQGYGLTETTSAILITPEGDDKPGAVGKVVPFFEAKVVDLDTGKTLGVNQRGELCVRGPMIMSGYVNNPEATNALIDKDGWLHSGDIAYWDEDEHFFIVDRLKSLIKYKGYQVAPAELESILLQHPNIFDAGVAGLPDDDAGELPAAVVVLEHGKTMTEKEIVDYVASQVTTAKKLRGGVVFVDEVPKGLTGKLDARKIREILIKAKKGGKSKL
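Purified P. pyralis luciferase (10nM final) with 10uM D-luciferin and 10uM ATP (Km levels) in 50mM Tris acetate pH 7.5, 10mM Mg acetate, 0.01% Tween-20, 0.05% BSA; qHTS 6-point titration, ~60 µM downward; luminescence read.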
Rab9 prom act: Rab9 promoter activation; 320,000 tested, 2.8% active; Huh7 Rab9 promoter-luciferase reporter, luminescence, 24 h; Potency, µM (series often up to 9.22 µM), for inactives: at the top dose activation, negative = inhibition, most hits filed as activators; note: % of control where 0% means no effect; nearly all actives have a fitted effect of over 60% in size
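Luminescence read-out: Huh7 cells stably expressing Rab9-luciferase, treated 24 h with compound at 37 °C, then lysed with luciferase reagent for 10 min at ambient before reading.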
ELG1 genotoxic: genotoxicity induction in ELG1-luciferase HEK293T cells | Potency, µM (top dose mostly 46 µM), inactives show top-dose activity change, positive = activation, usual class: activators | HEK293T ELG1-luciferase reporter, luminescence, 16 h | 330,000 tested, 1.3% active; note: % of control where 0% means no effect; nearly all actives have a fitted effect of over 60% in size
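16 hr compound incubation (37 °C, 5% CO2) of HEK293T cells carrying luciferase-tagged ELG1; luciferase then measured by ONE-Glo luminescence after 30 min at RT.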
NPC1 promoter act: NPC1 promoter activation; Potency, µM (top dose mostly 9.22 µM), for the others: at the top dose activation, usual class: activators; 320,000 tested, 2.4% active; Huh7 NPC1 promoter luciferase reporter, 24 h; note: % of control where 0% means no effect; nearly all actives have a fitted effect of over 60% in size
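NPC1 promoter–luciferase Huh7 cells; 24 h compound; luminescence.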
ELG1 DNA repair: inhibitors of ELG1-dependent DNA repair in HEK293T cells. HEK293T ELG1-luciferase reporter, luminescence, 16 h; DNA damage induced by 5-fluorouridine. Potency, µM (top dose mostly 46.1 µM), without a hit: at the top dose activity change, negative = inhibition, hits mostly inhibitors. 330,000 tested, 2.3% active; note: % is set by controls: 0 for no effect and ±100 for the full control effect; nearly all actives have a fitted effect of over 55% in size
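Quantitative HTS, concentration-response format. 2,000 cells/well co-treated with 5-fluorouridine and compound, 16 hr in 5% CO2 at 37 °C; ONE-Glo luminescence read after 30 min.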
Starred values were filed as active, the others as inactive; [ ] = remark or other dose. In the library only some 9.2% were active in any assay of this set; here they are far more common. Calls come from the whole dose curve; as a rule, active = well fitted curve in the direction sought with a large enough effect; inconclusive = small, poorly fitted or top-dose-only effect, or another doubt; inactive = no such curve, though single readings can be large; an effect the other way counts as inactive or inconclusive. Potency is the fitted concentration of half-maximal effect.

Results for COc1ccc(C/C(C)=N/NC(=S)Nc2ccc(C(C)C)cc2)cc1 ?
SMN2 splice enh: -21%; FLuc counter: inconclusive; Rab9 prom act: -3%; ELG1 genotoxic: -1%; NPC1 promoter act: 0%; ELG1 DNA repair: -4%

Results for C/C(=N\NC(=O)c1ccc(O)cc1)c1ccc2c(c1)OCCO2 ?
FLuc counter: 13µM*; Rab9 prom act: 28%; ELG1 genotoxic: inconclusive; NPC1 promoter act: 22%; ELG1 DNA repair: inconclusive

Results for COc1ccccc1CN1CCC(CNS(=O)(=O)c2cc(-c3cc(C)no3)ccc2OC)CC1 ?
FLuc counter: 0%; Rab9 prom act: 3%; ELG1 genotoxic: 0%[9.26 µM]; NPC1 promoter act: 1%; ELG1 DNA repair: 0%

Results for COc1ccc(C=O)cc1CN1CCCN(Cc2ccc(Cl)cc2)S1(=O)=O ?
FLuc counter: 1%; Rab9 prom act: 5%; ELG1 genotoxic: -3%; NPC1 promoter act: 5%; ELG1 DNA repair: -18%

How did CCOC(=O)C1CCN(CC(=O)Nc2c(C(=O)OC)[nH]c3ccc(Cl)cc23)CC1 do in these assays?
SMN2 splice enh: -69%; FLuc counter: -2%; Rab9 prom act: -22%; ELG1 genotoxic: -19%; NPC1 promoter act: -12%; ELG1 DNA repair: 21µM*

Results for COc1ccc(NC(=O)CN(C)C(=O)c2cn(-c3ccccc3)nc2-c2ccc(OC)cc2)cc1 ?
FLuc counter: 2%; Rab9 prom act: -2%; ELG1 genotoxic: -2%; NPC1 promoter act: -3%; ELG1 DNA repair: inconclusive

What do the screens show for `Cc1ccc(NC(=O)c2ccccc2)cc1C`?
FLuc counter: 15µM*; Rab9 prom act: 6%; ELG1 genotoxic: 8%; NPC1 promoter act: 13%; ELG1 DNA repair: inconclusive

What do the screens show for `CNc1c([N+](=O)[O-])cnn1-c1ccccc1Cl`?
SMN2 splice enh: 6%; FLuc counter: 15µM*; Rab9 prom act: 15%; ELG1 genotoxic: 11%; NPC1 promoter act: 21%; ELG1 DNA repair: inconclusive

Results for Cc1cc(-c2ccccc2)nc(SCC(=O)c2cccc([N+](=O)[O-])c2)n1 ?
SMN2 splice enh: -10%; FLuc counter: 0%; Rab9 prom act: -5%; ELG1 genotoxic: -6%; NPC1 promoter act: 2%; ELG1 DNA repair: -27%

How did O=C(Nc1cc(Cl)ccc1O)c1cc2nc(-c3ccc4c(c3)OCO4)cc(C(F)(F)F)n2n1 do in these assays?
SMN2 splice enh: 7%; FLuc counter: -7%

How did Cc1cc(C)c(NC(=O)COC(=O)COc2ccc3c(C)cc(=O)oc3c2)c(Cl)c1 do in these assays?
FLuc counter: 2%; Rab9 prom act: 2%; ELG1 genotoxic: 4%; NPC1 promoter act: -2%; ELG1 DNA repair: 18%

Results for C=CCSc1nnc(-c2cccc3ccccc23)o1 ?
ELG1 genotoxic: 0%; ELG1 DNA repair: 3%

How did CC1Oc2ccccc2C=C1/C=N\NC(=O)c1cccnc1 (stereo not given) do in these assays?
FLuc counter: 17µM*; Rab9 prom act: 15%; ELG1 genotoxic: inconclusive; NPC1 promoter act: 18%; ELG1 DNA repair: inconclusive

Results for COc1ccc(CNC(=O)c2ccc(CSc3nc4ccncc4n3Cc3ccccc3F)cc2)cc1 ?
SMN2 splice enh: -9%; FLuc counter: -15%

How did Cn1cccc1-c1nc2ccc([N+](=O)[O-])cc2[nH]1 do in these assays?
FLuc counter: 12µM*; Rab9 prom act: 2.2µM*; ELG1 genotoxic: inconclusive; NPC1 promoter act: 2.8µM*; ELG1 DNA repair: inconclusive

What do the screens show for `Cc1nc(/N=C\c2ccc(N(C)C)cc2)sc1C`?
FLuc counter: 0.3µM*; Rab9 prom act: -4%; ELG1 genotoxic: 1%; NPC1 promoter act: -1%; ELG1 DNA repair: 7%

What do the screens show for `COc1ccc(C2=C(C)C(N3CCC(C(=O)Nc4cc(C)ccc4C)CC3)=NS2(=O)=O)cc1`?
FLuc counter: 5%

What do the screens show for `CC(=O)c1cccc(Nc2ncnc3ccc(Br)cc23)c1`?
FLuc counter: -2%; Rab9 prom act: -1%; ELG1 genotoxic: 0%; NPC1 promoter act: 16%; ELG1 DNA repair: 18µM*

How did CN(C)c1ccc(NC(=O)c2cccc(C(=O)Nc3ccc(N(C)C)cc3)n2)cc1 do in these assays?
SMN2 splice enh: 14µM*; FLuc counter: 1.5µM*; Rab9 prom act: 3.2µM*; ELG1 genotoxic: 5%; NPC1 promoter act: 2.8µM*; ELG1 DNA repair: inconclusive

What do the screens show for `COc1ccc(/C=C2\SC(=S)N(CCCC(=O)N3CCCCC3CCO)C2=O)cc1` (stereo not given)?
FLuc counter: 17µM*; Rab9 prom act: -12%; ELG1 genotoxic: -14%; NPC1 promoter act: -17%; ELG1 DNA repair: inconclusive

What do the screens show for `Cc1ccccc1NC(=O)N1CCc2cc(S(=O)(=O)N3CCC(C)CC3)ccc21`?
SMN2 splice enh: 1%; FLuc counter: -1%

How did CC(C)C[C@@H](COc1ccccc1)N1CCN(C)CCC1=O do in these assays?
FLuc counter: 2%; Rab9 prom act: -9%; ELG1 genotoxic: 2%; NPC1 promoter act: 1%; ELG1 DNA repair: 0%

Results for COc1cccc(N=Nc2ccc(O)c3ncccc23)c1 ?
FLuc counter: 6µM*; Rab9 prom act: -18%; ELG1 genotoxic: inconclusive; NPC1 promoter act: 22%; ELG1 DNA repair: inconclusive

Results for CN(CCO)c1ccc(-c2n[nH]c(=O)c3ccccc23)cc1[N+](=O)[O-] ?
FLuc counter: -2%; Rab9 prom act: -8%; ELG1 genotoxic: -8%; NPC1 promoter act: -3%; ELG1 DNA repair: inconclusive

What do the screens show for `Cc1cc(C(=O)NCCC2=CCCCC2)ccc1[N+](=O)[O-]`?
FLuc counter: 12µM*; Rab9 prom act: 1.8µM*; ELG1 genotoxic: inconclusive; NPC1 promoter act: 4.5µM*; ELG1 DNA repair: inconclusive

What do the screens show for `CC1CCN(S(=O)(=O)c2ccc3c(c2)oc(=O)n3CC(=O)NCc2ccc3c(c2)OCO3)CC1`?
SMN2 splice enh: -84%; FLuc counter: 2%; Rab9 prom act: -10%; ELG1 genotoxic: -15%; NPC1 promoter act: -4%; ELG1 DNA repair: 10µM*

How did Cc1ccc(-n2ncc(C(=O)NCc3cccs3)c2C2CCN(C(=O)OC(C)(C)C)CC2)cc1 do in these assays?
FLuc counter: -1%

How did COc1ccc(NC(=O)c2ccccc2NC(=O)NC2CCCCC2)cc1 do in these assays?
SMN2 splice enh: 20%; FLuc counter: 5.4µM*; Rab9 prom act: 18%; ELG1 genotoxic: 4%; NPC1 promoter act: 21%; ELG1 DNA repair: inconclusive

How did O=C(CC1CC2CCC1C2)OCC(=O)c1c[nH]c2ccccc12 (stereo not given) do in these assays?
SMN2 splice enh: 8%; FLuc counter: 15µM*; Rab9 prom act: 6%; ELG1 genotoxic: 5%; NPC1 promoter act: 0%; ELG1 DNA repair: inconclusive
